# Source: PubChem BioAssay (NCATS)
# Results filed as inconclusive are left out. Active and inactive are the calls of the source. Unless noted, calls come from the whole dose curve; as a rule, active = well fitted curve in the direction sought with a large enough effect; inconclusive = small, poorly fitted or top-dose-only effect, or another doubt; inactive = no such curve, though single readings can be large; an effect the other way counts as inactive or inconclusive.
# How the values were obtained:
# [1] = Cell Viability - LYMP2-007 (AID 979);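 note: potency is the fitted concentration of half-maximal effect; cells exposed to compound for 24 h before reading; nearly all actives have a fitted effect of over 60% in size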
# How it was run: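 Measured via luciferase-based ATP quantitation: lymphoblastoid cells, 24 hr compound exposure at 37 C, AC50 from Hill fits.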
# [2] = Cell Viability - LYMP2-008 (AID 980); note: potency is the fitted concentration of half-maximal effect; nearly all actives have a fitted effect of over 60% in size
# How it was run: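 Measured: ATP-dependent luminescence, proportional to viable cell number, in human lymphoblastoid cells treated 24 hr with compound in complete culture medium. Values are AC50s from Hill-equation modelling of qHTS titrations.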
# [3] = Cell Viability - LYMP2-010 (AID 981); note: potency is the fitted concentration of half-maximal effect; nearly all actives have a fitted effect of over 55% in size
# How it was run: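 This 24 hr viability screen uses LYMP2-010 lymphoblastoid cells, quantifies ATP via luciferase luminescence, and derives AC50 from Hill fits of qHTS concentration-response data.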
# [4] = Cell Viability - LYMP2-012 (AID 982);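 note: cellular ATP by luciferase luminescence where a drop means cytotoxicity; potency is the fitted concentration of half-maximal effect; cells exposed to compound for one day before reading; nearly all actives have a fitted effect of over 55% in size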
# [5] = Cell Viability - LYMP2-020 (AID 986); note: potency is the fitted concentration of half-maximal effect; nearly all actives have a fitted effect of over 55% in size
# How it was run: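 Cells at 2500 per well receive a 24 hr compound exposure at 37 C. Viability is measured as ATP-dependent luciferase luminescence, with AC50 modeled from qHTS concentration-response curves.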
# [6] = Cell Viability - LYMP2-022 (AID 987); note: potency is the fitted concentration of half-maximal effect; nearly all actives have a fitted effect of over 55% in size
# How it was run: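 In this qHTS cytotoxicity screen, compound titrations were incubated 24 hr at 37 C with human lymphoblastoid cells in complete medium. Luciferase-based ATP luminescence provided the viability signal.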
# [7] = Cell Viability - LYMP2-024 (AID 988); note: potency is the fitted concentration of half-maximal effect; nearly all actives have a fitted effect of over 60% in size
# How it was run: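 Cells at 2500 per well received compound for 24 hr after a 5 hr settling period. Viability was scored by CellTiter-Glo luminescence, with AC50 from Hill fits.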
# [8] = Cell Viability - LYMP1-002 - Assay at 24 hr (AID 993); note: % is set by controls: 0 for no effect and ±100 for the full control effect
# How it was run: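 Viability was judged from intracellular ATP using a luciferase read-out, following a 24-hour compound incubation at 37 C of lymphoblastoid cells seeded at 2500 per well. Concentration-response data were fitted to the Hill equation for AC50.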
# [9] = Cell Viability - LYMP1-002 - Assay at 40 hr (AID 994);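 note: 0% = DMSO only and full inhibition = 92 µM tetraoctylammonium bromide; nearly all actives have a fitted effect of over 60% in size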
# How it was run: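 Concentration-dependent ATP loss after 40 hr treatment at 37 C defined toxicity; AC50 values were obtained by fitting the standard Hill equation.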
# [10] = qHTS Assay for Identification of Small Molecule Inducers of Hypoxia Response (AID 2120; active = well fitted curve in the direction sought with a large enough effect in the signal ratio, with a control signal flat, not every such curve was filed as active; the % refers to the signal ratio; note: 0% is about no effect)
# How it was run: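 HRE-bla ME-180, 2500 cells/well, 0.5% dialyzed FBS medium; cpd titration, 17 h 37 degrees C; CCF4 2.5 h RT; Ex 405, Em 460/530 ratio -> %Activity, AC50.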
# [11] = target: Estrogen receptor (Homo sapiens) (UniProt P03372); assay: qHTS assay for small molecule antagonists of estrogen receptor alpha signaling (AID 588513; active = well fitted curve in the direction sought with a large enough effect in the signal ratio, with a control signal flat, not every such curve was filed as active; the % refers to the signal ratio; note: % is set by controls: 0 for no effect and ±100 for the full control effect)
# Sequence of Estrogen receptor (Homo sapiens) (P03372 whole entry, looked up): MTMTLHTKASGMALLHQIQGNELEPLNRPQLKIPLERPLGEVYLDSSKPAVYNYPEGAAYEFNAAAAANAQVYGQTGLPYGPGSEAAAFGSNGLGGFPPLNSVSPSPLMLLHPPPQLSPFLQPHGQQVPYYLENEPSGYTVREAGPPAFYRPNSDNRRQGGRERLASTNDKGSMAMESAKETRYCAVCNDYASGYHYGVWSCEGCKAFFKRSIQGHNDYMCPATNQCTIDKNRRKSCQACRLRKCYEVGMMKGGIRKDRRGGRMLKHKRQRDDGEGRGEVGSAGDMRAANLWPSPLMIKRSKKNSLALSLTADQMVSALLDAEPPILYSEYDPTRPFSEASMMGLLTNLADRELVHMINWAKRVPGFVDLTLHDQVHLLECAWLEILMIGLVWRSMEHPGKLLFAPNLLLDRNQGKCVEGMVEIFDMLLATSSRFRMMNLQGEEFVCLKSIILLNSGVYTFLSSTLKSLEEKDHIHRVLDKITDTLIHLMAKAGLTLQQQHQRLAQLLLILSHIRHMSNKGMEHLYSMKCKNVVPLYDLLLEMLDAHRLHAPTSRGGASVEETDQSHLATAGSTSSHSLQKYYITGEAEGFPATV
# How it was run: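 Cells were plated at 5000/well and incubated 4 h at 37 C. Compounds were added as 1:2 dilution series, duplicates. 17-beta-estradiol (0.5nM final) was added for 18 h before CCF4 detection.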
# [12] = target: Estrogen receptor (Homo sapiens) (UniProt P03372); assay: qHTS assay for small molecule agonists of estrogen receptor alpha signaling (AID 588514; calls by dose curve;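 note: 0% = vehicle only and 100% = reference agonist; nearly all actives have a fitted effect of over 70% in size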)
# How it was run: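 Fluorescence from CCF4 cleavage reports ER-alpha-driven beta-lactamase expression in HEK 293 cells treated 18 hrs at 37 C. Data normalized to 17-beta-estradiol (20 nM) and DMSO, fitted to Hill equation.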
# [13] = target: Androgen receptor (Homo sapiens) (UniProt P10275); assay: qHTS assay for small molecule agonists of androgen receptor signaling (AID 588515; active = well fitted curve in the direction sought with a large enough effect in the signal ratio, with a control signal flat; the % refers to the signal ratio; note: % is set by controls: 0 for no effect and ±100 for the full control effect); conditions: AR-UAS-bla HEK293, beta-lactamase ratio, agonist 16 h; stronger effect = higher value
# How it was run: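 Stimulation of an AR-responsive β-lactamase reporter in GripTite HEK293 cells was measured after 16 h compound exposure at 37 °C, via CCF4 fluorescence after 2 h RT. EC50 from Hill fits, normalized to R1881 at 30 nM.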
# [14] = target: Bile acid receptor (Homo sapiens) (UniProt Q96RI1); assay: qHTS assay for small molecule agonists of farnesoid X receptor signaling (AID 588527; calls by dose curve;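 note: series mostly up to about 77 µM; 0% = vehicle basal and 100% = reference agonist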); conditions: HEK293T FXR-UAS-bla, beta-lactamase ratio, 16 h; stronger effect = higher value
# Sequence of Bile acid receptor (Homo sapiens) (Q96RI1 whole entry, looked up): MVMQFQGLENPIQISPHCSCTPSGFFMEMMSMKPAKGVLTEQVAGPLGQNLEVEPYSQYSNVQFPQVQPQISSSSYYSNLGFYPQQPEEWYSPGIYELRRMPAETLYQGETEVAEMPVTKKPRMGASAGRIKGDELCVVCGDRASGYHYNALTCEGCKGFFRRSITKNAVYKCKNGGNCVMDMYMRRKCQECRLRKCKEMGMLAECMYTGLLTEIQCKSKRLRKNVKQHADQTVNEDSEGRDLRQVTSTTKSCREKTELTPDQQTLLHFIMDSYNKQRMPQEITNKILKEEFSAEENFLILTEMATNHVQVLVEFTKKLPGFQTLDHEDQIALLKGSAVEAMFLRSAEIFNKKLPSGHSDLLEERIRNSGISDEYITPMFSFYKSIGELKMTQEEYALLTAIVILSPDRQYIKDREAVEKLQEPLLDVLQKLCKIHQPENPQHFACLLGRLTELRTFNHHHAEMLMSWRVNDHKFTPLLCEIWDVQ
# How it was run: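 FXR-UAS-bla HEK293T cells (10% dialyzed FBS) preincubated 5-7 h at 37 C, then compounds at up to 92 uM for 16 h at 37 C. CCF4 beta-lactamase read-out after 2 h RT. Normalized to chenodeoxycholic acid (100 uM) and DMSO; Hill fit gave EC50 and efficacy.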
# [15] = target: Peroxisome proliferator-activated receptor delta (Homo sapiens) (UniProt Q03181); assay: qHTS assay for small molecule agonists of peroxisome proliferator-activated receptor delta signaling (AID 588534; calls by dose curve;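 note: 0% = DMSO basal wells and 100% = positive control agonist at 10 µM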)
# Sequence of Peroxisome proliferator-activated receptor delta (Homo sapiens) (Q03181 whole entry, looked up): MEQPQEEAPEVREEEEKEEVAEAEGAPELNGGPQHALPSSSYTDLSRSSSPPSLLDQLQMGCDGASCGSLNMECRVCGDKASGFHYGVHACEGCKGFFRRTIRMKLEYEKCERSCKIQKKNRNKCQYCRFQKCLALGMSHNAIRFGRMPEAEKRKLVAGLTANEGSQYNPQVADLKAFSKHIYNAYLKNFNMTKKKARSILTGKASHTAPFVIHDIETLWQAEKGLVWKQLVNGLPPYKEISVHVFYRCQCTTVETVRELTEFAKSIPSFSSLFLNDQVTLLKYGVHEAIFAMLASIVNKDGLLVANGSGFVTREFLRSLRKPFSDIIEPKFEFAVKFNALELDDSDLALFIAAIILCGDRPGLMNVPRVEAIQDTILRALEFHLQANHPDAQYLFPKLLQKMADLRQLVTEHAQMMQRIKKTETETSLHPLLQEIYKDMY
# How it was run: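 EC50 and efficacy values derive from Hill fits of a concentration series in a beta-lactamase reporter cell assay. Exposure is 18 hrs at 37 C, with CCF4 fluorescence as the readout.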
# [16] = target: Peroxisome proliferator-activated receptor gamma (Homo sapiens) (UniProt P37231); assay: qHTS assay for small molecule agonists of peroxisome proliferator-activated receptor gamma signaling (AID 588536; active = well fitted curve in the direction sought with a large enough effect in the signal ratio, with a control signal flat, not every such curve was filed as active; the % refers to the signal ratio;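 note: 0% = DMSO basal wells and 100% = rosiglitazone at 2 µM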)
# Sequence of Peroxisome proliferator-activated receptor gamma (Homo sapiens) (P37231 whole entry, looked up): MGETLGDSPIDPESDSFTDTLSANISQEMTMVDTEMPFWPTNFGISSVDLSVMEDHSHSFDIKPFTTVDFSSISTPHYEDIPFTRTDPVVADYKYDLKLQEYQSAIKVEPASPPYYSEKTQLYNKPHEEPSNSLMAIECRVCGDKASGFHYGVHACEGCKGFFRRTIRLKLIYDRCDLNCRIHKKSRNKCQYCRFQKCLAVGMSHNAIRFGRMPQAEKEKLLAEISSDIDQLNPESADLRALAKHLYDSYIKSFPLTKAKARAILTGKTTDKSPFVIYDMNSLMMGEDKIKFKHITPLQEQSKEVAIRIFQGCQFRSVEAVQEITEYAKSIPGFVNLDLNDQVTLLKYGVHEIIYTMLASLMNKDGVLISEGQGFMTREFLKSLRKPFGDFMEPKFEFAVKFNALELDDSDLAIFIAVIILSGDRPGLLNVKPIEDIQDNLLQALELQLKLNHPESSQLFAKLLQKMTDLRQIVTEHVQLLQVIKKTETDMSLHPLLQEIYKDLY
# How it was run: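 Cells were plated and held 6–6.5 h at 37 C, then compounds were added as a titration series. After a further 16 h, CCF4 dye was loaded for 2 h at room temperature and emission at 460/530 nm recorded.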
# [17] = target: Vitamin D3 receptor (Homo sapiens) (UniProt P11473); assay: qHTS assay for small molecule agonists of vitamin D receptor signaling (AID 588543; calls by dose curve;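 note: 0% = DMSO basal and 100% = reference agonist control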)
# Sequence of Vitamin D3 receptor (Homo sapiens) (P11473 whole entry, looked up): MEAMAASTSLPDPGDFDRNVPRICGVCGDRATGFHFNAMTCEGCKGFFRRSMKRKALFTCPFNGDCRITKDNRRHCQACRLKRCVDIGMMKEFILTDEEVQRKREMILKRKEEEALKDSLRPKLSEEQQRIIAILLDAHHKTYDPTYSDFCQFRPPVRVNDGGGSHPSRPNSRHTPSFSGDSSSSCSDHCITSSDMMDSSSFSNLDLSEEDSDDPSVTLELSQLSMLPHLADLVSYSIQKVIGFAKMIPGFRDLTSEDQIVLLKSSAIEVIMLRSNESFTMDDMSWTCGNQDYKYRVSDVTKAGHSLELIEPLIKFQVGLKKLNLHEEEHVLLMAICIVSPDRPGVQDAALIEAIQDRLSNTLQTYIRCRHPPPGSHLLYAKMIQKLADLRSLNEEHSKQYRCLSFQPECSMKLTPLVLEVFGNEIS
# How it was run: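 qHTS in agonist mode: compound titrations stimulate a VDR-driven β-lactamase reporter in HEK293T cells over 16 h at 37 °C. Response normalized to 50 nM 1α,25-dihydroxyvitamin D3 = 100%, DMSO = 0%; Hill fitting gives EC50 and maximal response.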
# [18] = qHTS assay for small molecule agonists of retinoid X receptor alpha signaling (AID 588544; calls by dose curve;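 for activation: 0% = DMSO basal wells and 100% = reference agonist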); conditions: HEK293T RXRa-UAS-bla, beta-lactamase reporter, 18 h; 530 nm emission
# [19] = target: Retinoic acid receptor RXR-alpha (Homo sapiens) (UniProt P19793); assay: as above
# Sequence of Retinoic acid receptor RXR-alpha (Homo sapiens) (P19793 whole entry, looked up): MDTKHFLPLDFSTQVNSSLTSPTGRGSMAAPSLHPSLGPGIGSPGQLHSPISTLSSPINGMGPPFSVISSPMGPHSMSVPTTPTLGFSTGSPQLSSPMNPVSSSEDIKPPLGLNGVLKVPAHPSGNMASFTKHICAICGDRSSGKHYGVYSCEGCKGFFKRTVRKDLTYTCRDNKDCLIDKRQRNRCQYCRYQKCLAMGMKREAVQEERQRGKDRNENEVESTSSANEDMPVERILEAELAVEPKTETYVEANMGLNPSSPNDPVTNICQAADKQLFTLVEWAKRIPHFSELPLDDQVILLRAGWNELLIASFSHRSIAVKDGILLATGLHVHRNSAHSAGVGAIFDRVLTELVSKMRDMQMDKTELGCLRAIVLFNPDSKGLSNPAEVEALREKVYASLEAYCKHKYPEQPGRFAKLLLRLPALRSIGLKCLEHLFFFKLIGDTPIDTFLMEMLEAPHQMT
# [20] = qHTS assay for small molecule antagonists of retinoid X receptor alpha signaling (AID 588546; active = well fitted inhibition curve with a large enough effect in the signal ratio, with a control signal flat, not every such curve was filed as active; the % refers to the signal ratio;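 note: cells stimulated with 9-cis-retinoic acid as agonist; % is set by controls: 0 for no effect and ±100 for the full control effect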); conditions: HEK293T RXRa-UAS-bla, beta-lactamase ratio, antagonist mode; measured here: W530 green channel, cytotoxicity proxy
# How it was run: (§1)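 Beta-lactamase reporter inhibition, read as CCF4 fluorescence ratio (ex 405, em 460/530 nm) after 2 h at RT. HEK293T UAS-bla cells, 2500/well, were stimulated with 9-cis-RA at 500 or 100 nM final alongside test compound for 18 h at 37 C.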
# [21] = target: Retinoic acid receptor RXR-alpha (Homo sapiens) (UniProt P19793); assay: as above; conditions: HEK293T RXRa-UAS-bla, beta-lactamase ratio, antagonist mode
# How it was run: as §1
# [22] = target: Thyroid hormone receptor beta (Homo sapiens) (UniProt P10828); assay: qHTS assay for small molecule antagonists of thyroid hormone receptor beta signaling (AID 588547; active = well fitted inhibition curve with a large enough effect in the signal ratio, with a control signal flat, not every such curve was filed as active; the % refers to the signal ratio); conditions: TR-UAS-bla HEK293, beta-lactamase ratio, antagonist mode, 18 h
# Sequence of Thyroid hormone receptor beta (Homo sapiens) (P10828 whole entry, looked up): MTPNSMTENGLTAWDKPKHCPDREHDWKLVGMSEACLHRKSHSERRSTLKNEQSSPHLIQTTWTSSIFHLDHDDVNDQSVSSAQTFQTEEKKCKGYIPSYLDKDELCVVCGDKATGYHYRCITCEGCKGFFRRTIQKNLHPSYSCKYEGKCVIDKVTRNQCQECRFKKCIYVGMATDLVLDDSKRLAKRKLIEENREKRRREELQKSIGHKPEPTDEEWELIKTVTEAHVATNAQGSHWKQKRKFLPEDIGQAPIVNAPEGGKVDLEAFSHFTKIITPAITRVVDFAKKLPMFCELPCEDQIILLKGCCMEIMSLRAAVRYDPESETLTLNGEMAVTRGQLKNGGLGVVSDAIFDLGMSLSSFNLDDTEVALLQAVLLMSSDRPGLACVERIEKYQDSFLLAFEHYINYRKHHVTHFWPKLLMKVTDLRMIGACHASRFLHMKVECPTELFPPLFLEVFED
# How it was run: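 TR-UAS-bla GripTite HEK293 cells in 2% charcoal/dextran FBS medium; compounds 0.59 nM to 92 uM with T3 at 0.4nM final, 18 h at 37 C. Beta-lactamase read by CCF4 fluorescence (460/530 nm); Hill fits gave IC50 and efficacy.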
# [23] = qHTS assay for small molecule agonists of the antioxidant response element (ARE) signaling pathway (AID 651741; active = well fitted activation curve with a large enough effect in the signal ratio; the % refers to the signal ratio; note: potency is the fitted concentration of half-maximal effect)
# How it was run: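 HepG2 ARE-bla reporter cells, 2,000/well; 5 h settle at 37 C/5% CO2; compound pin transfer (23 nL, DMSO); 16 h at 37 C; LiveBLAzer B/G FRET substrate, 2 h RT; fluorescence intensity read.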
# [24] = qHTS assay for small molecule activators of the p53 signaling pathway (AID 651743; active = well fitted activation curve with a large enough effect in the signal ratio, not every such curve was filed as active; the % refers to the signal ratio; note: series mostly up to about 92 µM; % of control where 0% means no effect); conditions: HCT-116 p53RE-bla, beta-lactamase FRET ratio, 16 h; activation: stronger effect = higher value
# How it was run: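 Reporter: beta-lactamase driven by p53 response elements, stably integrated in HCT-116 cells. Cells seeded at 4,000/well, 5 h preincubation, compound (DMSO) 16 h at 37 C; B/G FRET substrate 2 h RT; fluorescence intensity read.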
# [25] = qHTS assay for small molecule activators of the nuclear factor-kappa B (NF-kB) signaling pathway (AID 651749; active = well fitted activation curve with a large enough effect in the signal ratio; the % refers to the signal ratio; note: series mostly up to about 77 µM; % of control where 0% means no effect); conditions: NF-kB-bla ME-180 cells, beta-lactamase FRET ratio, 16 h; stronger effect = higher value
# How it was run: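 NF-kB-bla ME-180 cells, 2,000/well; 23 nL compound or DMSO pinned; 16 hr, 37C/5% CO2; beta-lactamase FRET read-out.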
# [26] = qHTS assay for small molecule disruptors of the mitochondrial membrane potential - 5 hr assay (AID 651755; calls by dose curve; note: % is set by controls: 0 for no effect and ±100 for the full control effect; nearly all actives have a fitted effect of over 40% in size)
# How it was run: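 Read-out: ratiometric Mito-MPS fluorescence, green monomer (ex 490/em 535) vs red mitochondrial aggregate (ex 540/em 590). HepG2 cells treated 5 hr at 37C before 30 min dye loading.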
# [27] = target: Tumor necrosis factor (Homo sapiens) (UniProt P01375); assay: qHTS assay to identify small molecules that stimulate Tumor Necrosis Factor-alpha (TNF-alpha) secretion (AID 651757; active = well fitted curve in the direction sought with a large enough effect in the signal ratio; the % refers to the signal ratio; note: 0% is about no effect)
# Sequence of Tumor necrosis factor (Homo sapiens) (P01375 whole entry, looked up): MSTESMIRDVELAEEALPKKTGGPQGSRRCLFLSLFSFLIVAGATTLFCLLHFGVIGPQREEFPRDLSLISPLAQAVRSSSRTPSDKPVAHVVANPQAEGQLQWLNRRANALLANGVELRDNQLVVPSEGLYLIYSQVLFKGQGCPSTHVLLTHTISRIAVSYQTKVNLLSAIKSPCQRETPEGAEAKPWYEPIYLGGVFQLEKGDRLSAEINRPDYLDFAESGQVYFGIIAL
# How it was run: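 Using 3000 THP-1 cells per well, compounds and controls were applied for 17 hrs at 37 C. Detection followed with two labeled anti-TNF-alpha antibodies (cryptate donor, XL665 acceptor) for 3 hr at room temperature, measured by TR-FRET.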
# [28] = qHTS assay to identify small molecules that stimulate interleukin-8 (IL-8) secretion (AID 651758; active = well fitted activation curve with a large enough effect in the signal ratio; the % refers to the signal ratio; note: potency is the fitted concentration of half-maximal effect)
# How it was run: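 Compounds are added to THP-1 cells (2000 per well) and left 16 hrs at 37 C. A labeled anti-IL-8 antibody pair is then added, and IL-8 secretion is measured by time-resolved FRET after 1-3 hrs at room temperature.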
# [29] = qHTS assay for environmental chemicals that activate the Aryl hydrocarbon Receptor (AhR) signaling pathway (AID 651777); conditions: 1A2-DRE human hepatoma cells, luciferase, 24 h; activation: stronger effect = higher value; note: % of control where 0% means no effect; nearly all actives have a fitted effect of over 15% in size
# How it was run: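 Human hepatoma 1A2-DRE cells stably carrying a DRE/CYP1A2 promoter–luciferase reporter, 1,200 cells/well, exposed to compound 24 hr at 37 C. Luciferase read by One-Glo luminescence after 30 min at room temperature; increased signal marks AhR activation.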
# [30] = target: Peroxisome proliferator-activated receptor alpha (Homo sapiens) (UniProt Q07869); assay: qHTS assay for small molecule agonists of the peroxisome proliferator-activated receptor alpha (PPARalpha) signaling pathway (AID 651778); conditions: PathHunter PPARalpha complementation, chemiluminescence, 6 h; stronger effect = higher value; note: % of control where 0% means no effect
# Sequence of Peroxisome proliferator-activated receptor alpha (Homo sapiens) (Q07869 whole entry, looked up, the tested form may be a part): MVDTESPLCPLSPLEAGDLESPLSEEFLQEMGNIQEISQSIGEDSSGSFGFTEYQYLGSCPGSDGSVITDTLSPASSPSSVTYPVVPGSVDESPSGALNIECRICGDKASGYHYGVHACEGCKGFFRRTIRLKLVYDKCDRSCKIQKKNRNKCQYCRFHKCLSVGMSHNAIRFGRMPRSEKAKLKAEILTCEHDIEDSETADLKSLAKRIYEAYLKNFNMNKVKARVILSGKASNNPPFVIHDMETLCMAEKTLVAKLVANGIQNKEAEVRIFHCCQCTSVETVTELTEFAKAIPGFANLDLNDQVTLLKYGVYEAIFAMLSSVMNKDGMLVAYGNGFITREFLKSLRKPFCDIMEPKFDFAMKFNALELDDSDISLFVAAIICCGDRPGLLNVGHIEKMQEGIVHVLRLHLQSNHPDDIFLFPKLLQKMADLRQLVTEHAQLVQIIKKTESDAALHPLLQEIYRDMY
# How it was run: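 Enzyme-fragment complementation assay in which ligand-bound PPARalpha translocates and forms an active enzyme that generates chemiluminescence. Cells were plated overnight, exposed to compound for 6 hr at 37 C, and then given detection reagent for 60 min at room temperature.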
# [31] = qHTS assay for small molecule agonists of the antioxidant response element (ARE) signaling pathway measured by Nrf2-dependant transcriptional activity (AID 720636; active = well fitted curve in the direction sought with a large enough effect in the repeat runs; an effect the other way counts as inactive or inconclusive; note: % of control where 0% means no effect)
# How it was run: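 ARE-luc HepG2 cells carrying an Nrf2-responsive luciferase reporter, in medium with 1% dialyzed FBS, exposed to compound for 16 hr at 37 C, 5% CO2. Luminescence read 30 min after ONE-Glo addition.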
# [32] = qHTS assay for cell viability of the p53RE-bla HCT-116 cell line (AID 743292)
# How it was run: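 CellSensor p53RE-bla HCT-116 cells (4,000/well) pre-incubated 5 h at 37 C, then exposed to compounds in DMSO for 16 h at 37 C. Viability read as ATP content by CellTiter-Glo luminescence after 30 min at room temperature.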
# [33] = target: Nuclear receptor subfamily 1 group I member 2 (Rattus norvegicus) (UniProt Q9R1A7); assay: qHTS assay for small molecule activators of the rat pregnane X receptor (rPXR) signaling pathway (AID 651751; call rule not given here; note: 0% is about no effect); conditions: rPXR reporter cells, luciferase (One-Glo), 24 h
# Sequence of Nuclear receptor subfamily 1 group I member 2 (Rattus norvegicus) (Q9R1A7 whole entry, looked up): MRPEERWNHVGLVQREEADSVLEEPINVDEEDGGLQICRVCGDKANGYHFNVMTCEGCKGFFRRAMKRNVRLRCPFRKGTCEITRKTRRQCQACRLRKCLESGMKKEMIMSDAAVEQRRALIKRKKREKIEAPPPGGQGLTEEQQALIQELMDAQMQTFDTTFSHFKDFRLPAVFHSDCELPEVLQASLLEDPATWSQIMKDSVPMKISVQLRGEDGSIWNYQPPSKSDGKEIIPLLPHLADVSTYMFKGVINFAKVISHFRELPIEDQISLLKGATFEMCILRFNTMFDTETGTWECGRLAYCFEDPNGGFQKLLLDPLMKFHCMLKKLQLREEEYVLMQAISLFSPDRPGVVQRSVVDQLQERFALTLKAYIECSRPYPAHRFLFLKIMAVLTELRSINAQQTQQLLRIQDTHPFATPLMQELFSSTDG
# [34] = qHTS assay for small molecule activators of the human pregnane X receptor (PXR) signaling pathway (AID 720659; call rule not given here; note: 0% is about no effect)
smiles,measurement,setting,value
BrCC(Br)(Br)Br,Potency,[1],12.6 µM (active)
same,Potency,[2],39.8 µM (active)
same,Potency,[3],12.6 µM (active)
same,Potency,[4],12.6 µM (active)
same,Potency,[5],15.8 µM (active)
same,Potency,[6],7.94 µM (active)
same,Potency,[7],12.6 µM (active)
same,Potency,[8],inactive
same,Potency,[9],inactive
same,Potency,[10],inactive
same,Potency,[11],inactive
same,Potency,[12],inactive
same,activation,[13],1.19% (inactive)
same,activation,[14],-2.57% (inactive)
same,outcome,[15],inactive
same,outcome,[16],inactive
same,outcome,[17],inactive
same,max response,[18],19.6%
same,outcome,[19],inactive
same,max response,[20],2.45%
same,max response,[21],23.1% (inactive)
same,activity change % (negative = inhibition),[22],-15.5% (inactive)
same,Potency,[23],29.8 µM (active)
same,activation,[24],-0.838% (inactive)
same,activation,[25],0.84% (inactive)
same,Potency,[26],inactive
same,outcome,[27],inactive
same,Potency,[28],42.2 µM (active)
same,activation,[29],1.69% (inactive)
same,max response,[30],-5.78% (inactive)
same,Potency,[31],inactive
same,Potency,[32],inactive
same,max response,[33],-4.89% (inactive)
same,outcome,[34],inactive
